# In PMC7862700, “An all-to-all approach to the identification of sequence-specific readers for epigenetic DNA modifications on cytosine”:
# How the values were obtained:
# Assay in all cases: DAPPL (digital affinity profiling via proximity ligation, sequencing); 10 mM Tris-HCl pH 7.5, 50 mM NaCl, 1 mM DTT, 4% glycerol, room temperature, 30 min; GST-TFs on glutathione beads, 16-mer random dsDNA library, 0.1% formaldehyde crosslink after washing; high values mean tight binding
# FLI1 = molecular target: T1, FLI1 (Homo sapiens, UniProt Q01543 1-452); details: protein: recombinant; tags: N-terminal GST; dsDNA, one strand shown
# T1 sequence: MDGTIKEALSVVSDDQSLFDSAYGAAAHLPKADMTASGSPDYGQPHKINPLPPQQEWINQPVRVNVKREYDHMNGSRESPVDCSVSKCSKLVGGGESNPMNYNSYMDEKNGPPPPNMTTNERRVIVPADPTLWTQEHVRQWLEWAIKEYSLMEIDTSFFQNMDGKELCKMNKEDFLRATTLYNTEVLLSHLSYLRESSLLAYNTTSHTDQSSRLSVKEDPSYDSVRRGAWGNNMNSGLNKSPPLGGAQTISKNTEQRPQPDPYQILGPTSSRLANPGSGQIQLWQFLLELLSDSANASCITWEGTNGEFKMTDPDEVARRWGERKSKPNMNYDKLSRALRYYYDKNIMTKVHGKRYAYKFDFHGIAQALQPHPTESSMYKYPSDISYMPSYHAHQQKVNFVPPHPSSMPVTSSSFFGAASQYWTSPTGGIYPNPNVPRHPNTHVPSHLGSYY
# Procedure, shortened: (§1)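 Pools were built from human transcription factors expressed in yeast as GST fusions, captured on glutathione beads and DNA-barcoded, along with a tag-only sample. Incubation with 200 nmole of a 16-mer random double-stranded DNA library lasted 30 min at room temperature in Tris/NaCl/DTT/glycerol buffer, and was followed by washing, 0.1% formaldehyde crosslinking, proximity ligation, PCR amplification and Illumina NextSeq500 sequencing. Binding signal is the quotient of each hexamer's read frequency for a factor and its frequency for the tag-only sample.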
# ELK1 = molecular target: T2, ELK1 (Homo sapiens, UniProt P19419 1-428); details: protein: recombinant; tags: N-terminal GST; dsDNA, one strand shown
# T2 sequence: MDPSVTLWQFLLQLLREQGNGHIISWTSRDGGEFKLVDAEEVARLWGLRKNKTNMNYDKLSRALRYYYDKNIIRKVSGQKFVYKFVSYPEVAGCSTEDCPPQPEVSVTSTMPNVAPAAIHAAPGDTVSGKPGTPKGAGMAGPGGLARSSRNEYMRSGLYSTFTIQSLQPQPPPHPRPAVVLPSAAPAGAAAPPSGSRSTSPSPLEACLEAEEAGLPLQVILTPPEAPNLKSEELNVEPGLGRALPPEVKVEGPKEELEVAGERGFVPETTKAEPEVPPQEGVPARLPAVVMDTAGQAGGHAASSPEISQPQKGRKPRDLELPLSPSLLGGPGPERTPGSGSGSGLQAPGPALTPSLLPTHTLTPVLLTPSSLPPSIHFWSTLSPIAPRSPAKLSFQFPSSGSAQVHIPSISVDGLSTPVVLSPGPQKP
# Procedure, shortened: as §1
# GABPA = molecular target: T3, GABPA (Homo sapiens, UniProt Q06546 1-454); details: protein: recombinant; tags: N-terminal GST; dsDNA, one strand shown
# T3 sequence: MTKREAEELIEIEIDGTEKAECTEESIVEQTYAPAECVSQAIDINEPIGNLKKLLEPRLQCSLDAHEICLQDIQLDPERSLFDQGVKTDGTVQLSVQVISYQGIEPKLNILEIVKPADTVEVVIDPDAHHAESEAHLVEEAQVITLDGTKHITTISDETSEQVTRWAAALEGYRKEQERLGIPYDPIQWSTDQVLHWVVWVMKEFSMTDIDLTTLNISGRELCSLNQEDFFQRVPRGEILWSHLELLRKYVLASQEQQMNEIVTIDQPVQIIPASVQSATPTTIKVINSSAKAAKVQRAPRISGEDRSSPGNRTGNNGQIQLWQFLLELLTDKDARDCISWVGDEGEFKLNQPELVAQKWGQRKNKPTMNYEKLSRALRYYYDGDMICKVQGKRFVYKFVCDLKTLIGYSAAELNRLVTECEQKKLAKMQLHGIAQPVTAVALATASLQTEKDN
# Procedure, shortened: as §1
# ERG = molecular target: T4, ERG (Homo sapiens, UniProt P11308 1-479); details: protein: recombinant; tags: N-terminal GST; dsDNA, one strand shown
# T4 sequence: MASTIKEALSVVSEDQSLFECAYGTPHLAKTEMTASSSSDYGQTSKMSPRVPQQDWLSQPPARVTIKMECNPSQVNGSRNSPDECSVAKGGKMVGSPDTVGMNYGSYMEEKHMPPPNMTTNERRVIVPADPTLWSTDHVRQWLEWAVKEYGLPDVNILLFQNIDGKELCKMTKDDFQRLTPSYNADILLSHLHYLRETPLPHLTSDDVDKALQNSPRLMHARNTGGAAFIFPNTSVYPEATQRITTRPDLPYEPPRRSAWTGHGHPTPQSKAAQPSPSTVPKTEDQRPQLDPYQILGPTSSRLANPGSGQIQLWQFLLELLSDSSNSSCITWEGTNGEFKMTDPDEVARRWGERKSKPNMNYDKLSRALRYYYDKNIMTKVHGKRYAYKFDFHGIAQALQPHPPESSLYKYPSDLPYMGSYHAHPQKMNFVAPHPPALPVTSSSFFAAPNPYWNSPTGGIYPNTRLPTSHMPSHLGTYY
# Procedure, shortened: as §1
# ELF1 = ELF1 (Homo sapiens, UniProt P32519 1-619); details: protein: recombinant; tags: N-terminal GST; dsDNA, one strand shown
# Sequence of ELF1 (P32519 whole entry): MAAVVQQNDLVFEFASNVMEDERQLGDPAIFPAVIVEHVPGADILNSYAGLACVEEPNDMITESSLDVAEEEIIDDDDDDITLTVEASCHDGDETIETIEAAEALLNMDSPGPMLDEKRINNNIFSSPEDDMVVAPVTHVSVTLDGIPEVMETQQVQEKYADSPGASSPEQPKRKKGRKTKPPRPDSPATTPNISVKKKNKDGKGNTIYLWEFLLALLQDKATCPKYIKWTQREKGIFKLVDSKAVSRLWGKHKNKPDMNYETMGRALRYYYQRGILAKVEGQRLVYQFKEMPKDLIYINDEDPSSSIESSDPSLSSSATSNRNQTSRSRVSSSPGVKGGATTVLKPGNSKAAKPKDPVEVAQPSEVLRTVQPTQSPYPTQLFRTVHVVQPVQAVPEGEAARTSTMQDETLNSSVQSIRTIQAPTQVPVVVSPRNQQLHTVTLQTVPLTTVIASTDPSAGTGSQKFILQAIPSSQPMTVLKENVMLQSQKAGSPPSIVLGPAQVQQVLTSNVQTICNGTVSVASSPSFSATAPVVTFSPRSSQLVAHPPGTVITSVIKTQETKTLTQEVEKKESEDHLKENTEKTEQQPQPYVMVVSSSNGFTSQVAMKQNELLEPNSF
# Procedure, shortened: as §1
# EHF = molecular target: T5, EHF (Homo sapiens, UniProt Q9NZC4 1-300); details: protein: recombinant; tags: N-terminal GST; dsDNA, one strand shown
# T5 sequence: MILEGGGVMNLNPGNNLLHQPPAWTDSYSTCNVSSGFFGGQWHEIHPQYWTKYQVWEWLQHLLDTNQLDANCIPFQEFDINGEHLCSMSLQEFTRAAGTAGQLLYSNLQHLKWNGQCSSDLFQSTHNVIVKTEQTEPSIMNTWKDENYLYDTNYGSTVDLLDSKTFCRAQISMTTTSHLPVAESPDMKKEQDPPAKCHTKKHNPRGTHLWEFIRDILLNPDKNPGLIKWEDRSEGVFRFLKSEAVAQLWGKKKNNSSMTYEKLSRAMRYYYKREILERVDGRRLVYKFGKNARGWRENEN
# Procedure, shortened: as §1
# SPI1 = SPI1 (Homo sapiens, UniProt P17947 1-270); details: protein: recombinant; tags: N-terminal GST; dsDNA, one strand shown
# Procedure, shortened: as §1
# SPIB = SPIB (Homo sapiens, UniProt Q01892 1-262); details: protein: recombinant; tags: N-terminal GST; dsDNA, one strand shown
# Sequence of SPIB (Q01892 whole entry): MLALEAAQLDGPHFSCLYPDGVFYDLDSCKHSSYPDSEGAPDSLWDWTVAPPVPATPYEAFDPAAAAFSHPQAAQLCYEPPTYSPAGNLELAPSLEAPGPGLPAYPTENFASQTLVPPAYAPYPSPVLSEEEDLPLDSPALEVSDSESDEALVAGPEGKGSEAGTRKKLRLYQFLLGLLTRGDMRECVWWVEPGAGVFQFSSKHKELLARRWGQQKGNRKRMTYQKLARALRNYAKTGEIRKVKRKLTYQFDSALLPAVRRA
# Procedure, shortened: as §1
# ELK3 = molecular target: T6, ELK3 (Homo sapiens, UniProt P41970 1-407); details: protein: recombinant; tags: N-terminal GST; dsDNA, one strand shown
# T6 sequence: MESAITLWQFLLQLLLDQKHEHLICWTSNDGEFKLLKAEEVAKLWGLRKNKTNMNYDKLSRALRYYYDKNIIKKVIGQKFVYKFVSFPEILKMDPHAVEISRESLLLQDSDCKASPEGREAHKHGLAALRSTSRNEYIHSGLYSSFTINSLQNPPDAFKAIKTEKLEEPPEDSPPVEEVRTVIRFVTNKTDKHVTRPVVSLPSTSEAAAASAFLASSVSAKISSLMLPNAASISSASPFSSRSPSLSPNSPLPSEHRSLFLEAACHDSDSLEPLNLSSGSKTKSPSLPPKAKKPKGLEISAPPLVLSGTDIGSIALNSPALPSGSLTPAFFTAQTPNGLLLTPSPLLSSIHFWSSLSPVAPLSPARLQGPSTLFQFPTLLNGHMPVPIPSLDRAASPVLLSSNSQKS
# Procedure, shortened: as §1
# FEV = molecular target: T7, FEV (Homo sapiens, UniProt Q99581 1-238); details: protein: recombinant; tags: N-terminal GST; dsDNA, one strand shown
# T7 sequence: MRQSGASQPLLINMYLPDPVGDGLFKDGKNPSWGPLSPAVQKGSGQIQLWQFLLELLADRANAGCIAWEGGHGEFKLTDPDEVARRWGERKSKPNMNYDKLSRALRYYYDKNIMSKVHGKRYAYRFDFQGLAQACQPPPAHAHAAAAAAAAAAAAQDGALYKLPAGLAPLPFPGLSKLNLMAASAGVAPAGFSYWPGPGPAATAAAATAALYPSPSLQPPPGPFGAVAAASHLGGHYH
# Procedure, shortened: as §1
# ETV5 = ETV5 (Homo sapiens, UniProt P41161 1-510); details: protein: recombinant; tags: N-terminal GST; dsDNA, one strand shown
# Sequence of ETV5 (P41161 whole entry): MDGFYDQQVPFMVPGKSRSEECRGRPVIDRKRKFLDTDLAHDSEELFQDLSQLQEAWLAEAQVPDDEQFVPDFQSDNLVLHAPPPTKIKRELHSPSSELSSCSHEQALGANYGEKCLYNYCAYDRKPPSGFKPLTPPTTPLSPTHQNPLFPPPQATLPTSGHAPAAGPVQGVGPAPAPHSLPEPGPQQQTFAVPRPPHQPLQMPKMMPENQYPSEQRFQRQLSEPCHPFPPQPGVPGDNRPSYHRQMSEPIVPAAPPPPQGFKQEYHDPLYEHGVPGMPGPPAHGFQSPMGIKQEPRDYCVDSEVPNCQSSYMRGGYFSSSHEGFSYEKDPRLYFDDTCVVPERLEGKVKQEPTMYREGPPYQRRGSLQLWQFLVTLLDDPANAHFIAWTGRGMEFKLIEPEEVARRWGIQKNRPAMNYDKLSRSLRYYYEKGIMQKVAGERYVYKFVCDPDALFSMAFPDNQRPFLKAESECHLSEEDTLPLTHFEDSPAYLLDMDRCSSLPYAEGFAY
# Procedure, shortened: as §1
# HSF1 = HSF1 (Homo sapiens, UniProt Q00613 1-529); details: protein: recombinant; tags: N-terminal GST; chain copies: 3; dsDNA, one strand shown
# Sequence of HSF1 (Q00613 whole entry): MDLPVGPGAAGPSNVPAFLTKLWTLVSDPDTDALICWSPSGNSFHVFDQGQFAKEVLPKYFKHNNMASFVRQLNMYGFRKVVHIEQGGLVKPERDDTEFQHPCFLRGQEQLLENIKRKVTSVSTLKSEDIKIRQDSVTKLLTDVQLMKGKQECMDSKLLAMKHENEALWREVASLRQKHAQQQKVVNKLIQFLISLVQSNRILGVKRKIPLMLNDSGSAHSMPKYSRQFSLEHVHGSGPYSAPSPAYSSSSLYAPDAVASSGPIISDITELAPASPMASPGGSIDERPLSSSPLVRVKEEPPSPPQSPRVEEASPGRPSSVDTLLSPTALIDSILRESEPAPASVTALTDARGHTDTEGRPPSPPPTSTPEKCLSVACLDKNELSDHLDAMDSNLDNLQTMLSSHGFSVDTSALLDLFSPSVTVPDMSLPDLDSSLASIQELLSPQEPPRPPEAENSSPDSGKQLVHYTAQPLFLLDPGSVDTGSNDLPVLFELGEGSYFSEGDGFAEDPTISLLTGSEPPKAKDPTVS
# Procedure, shortened: as §1
# SPIC = molecular target: T8, SPIC (Homo sapiens, UniProt Q8N5J4 1-248); details: protein: recombinant; tags: N-terminal GST; dsDNA, one strand shown
# T8 sequence: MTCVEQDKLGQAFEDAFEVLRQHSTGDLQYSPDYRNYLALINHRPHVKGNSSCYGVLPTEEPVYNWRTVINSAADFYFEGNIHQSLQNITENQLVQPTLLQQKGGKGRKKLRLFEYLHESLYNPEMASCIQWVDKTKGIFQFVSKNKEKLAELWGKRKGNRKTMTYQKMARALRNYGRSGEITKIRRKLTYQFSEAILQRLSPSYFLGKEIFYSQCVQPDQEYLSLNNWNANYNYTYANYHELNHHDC
# Procedure, shortened: as §1
# ELF4 = ELF4 (Homo sapiens, UniProt Q99607 1-663); details: protein: recombinant; tags: N-terminal GST; dsDNA, one strand shown
# Sequence of ELF4 (Q99607 whole entry): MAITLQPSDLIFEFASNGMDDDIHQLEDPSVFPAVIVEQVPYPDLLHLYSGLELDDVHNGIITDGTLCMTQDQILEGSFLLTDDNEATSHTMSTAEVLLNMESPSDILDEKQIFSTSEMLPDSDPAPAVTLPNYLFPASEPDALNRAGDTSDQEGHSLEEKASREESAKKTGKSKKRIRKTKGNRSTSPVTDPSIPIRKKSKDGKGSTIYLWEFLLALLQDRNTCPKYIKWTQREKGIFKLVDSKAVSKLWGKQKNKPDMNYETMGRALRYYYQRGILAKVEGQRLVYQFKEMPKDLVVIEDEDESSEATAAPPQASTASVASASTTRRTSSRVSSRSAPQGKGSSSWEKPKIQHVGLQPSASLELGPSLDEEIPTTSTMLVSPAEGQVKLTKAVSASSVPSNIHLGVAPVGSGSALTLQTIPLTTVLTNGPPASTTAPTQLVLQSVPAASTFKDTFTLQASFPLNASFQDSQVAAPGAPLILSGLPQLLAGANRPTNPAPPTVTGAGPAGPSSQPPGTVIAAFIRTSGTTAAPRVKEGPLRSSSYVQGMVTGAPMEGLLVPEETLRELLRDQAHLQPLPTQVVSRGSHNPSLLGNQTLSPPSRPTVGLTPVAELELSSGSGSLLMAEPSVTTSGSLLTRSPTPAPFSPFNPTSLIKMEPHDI
# Procedure, shortened: as §1
# ELK4 = molecular target: T9, ELK4 (Homo sapiens, UniProt P28324-2 1-405); details: protein: recombinant; tags: N-terminal GST; dsDNA, one strand shown
# T9 sequence: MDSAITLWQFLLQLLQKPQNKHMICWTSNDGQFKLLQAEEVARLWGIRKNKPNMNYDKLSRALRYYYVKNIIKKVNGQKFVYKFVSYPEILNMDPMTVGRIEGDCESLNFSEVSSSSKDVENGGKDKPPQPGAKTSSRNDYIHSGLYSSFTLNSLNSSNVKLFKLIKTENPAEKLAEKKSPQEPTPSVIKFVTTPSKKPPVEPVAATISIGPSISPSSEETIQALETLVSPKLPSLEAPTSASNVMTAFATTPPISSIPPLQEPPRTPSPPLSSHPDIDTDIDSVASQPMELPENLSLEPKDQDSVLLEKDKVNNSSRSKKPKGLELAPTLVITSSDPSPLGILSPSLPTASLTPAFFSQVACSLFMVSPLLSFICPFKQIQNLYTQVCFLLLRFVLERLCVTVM
# Procedure, shortened: as §1
# ETV2 = molecular target: T10, ETV2 (Homo sapiens, UniProt O00321 1-342); details: protein: recombinant; tags: N-terminal GST; dsDNA, one strand shown
# T10 sequence: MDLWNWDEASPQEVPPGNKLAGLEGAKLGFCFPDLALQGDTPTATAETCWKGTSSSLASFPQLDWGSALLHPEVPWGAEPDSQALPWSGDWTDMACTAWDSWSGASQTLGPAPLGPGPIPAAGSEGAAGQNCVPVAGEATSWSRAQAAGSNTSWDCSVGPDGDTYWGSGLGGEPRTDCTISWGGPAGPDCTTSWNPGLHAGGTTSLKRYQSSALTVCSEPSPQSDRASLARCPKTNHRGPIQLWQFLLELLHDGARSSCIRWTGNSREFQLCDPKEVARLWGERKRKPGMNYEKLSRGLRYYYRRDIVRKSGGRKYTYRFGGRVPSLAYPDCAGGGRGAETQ
# Procedure, shortened: as §1
# ELF3 = molecular target: T11, ELF3 (Homo sapiens, UniProt P78545 1-371); details: protein: recombinant; tags: N-terminal GST; dsDNA, one strand shown
# T11 sequence: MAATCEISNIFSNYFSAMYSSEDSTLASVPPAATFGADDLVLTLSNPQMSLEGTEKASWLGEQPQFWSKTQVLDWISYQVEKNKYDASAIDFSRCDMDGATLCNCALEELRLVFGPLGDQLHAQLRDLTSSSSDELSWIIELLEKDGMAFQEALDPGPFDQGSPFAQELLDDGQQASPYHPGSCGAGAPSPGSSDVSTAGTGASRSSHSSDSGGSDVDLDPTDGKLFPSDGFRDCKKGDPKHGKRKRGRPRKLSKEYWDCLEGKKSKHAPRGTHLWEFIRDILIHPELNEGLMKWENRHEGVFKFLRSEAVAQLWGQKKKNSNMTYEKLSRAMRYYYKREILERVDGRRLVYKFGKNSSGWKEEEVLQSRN
# Procedure, shortened: as §1
# ETV1 = ETV1 (Homo sapiens, UniProt P50549 1-477); details: protein: recombinant; tags: N-terminal GST; dsDNA, one strand shown
# Sequence of ETV1 (P50549 whole entry): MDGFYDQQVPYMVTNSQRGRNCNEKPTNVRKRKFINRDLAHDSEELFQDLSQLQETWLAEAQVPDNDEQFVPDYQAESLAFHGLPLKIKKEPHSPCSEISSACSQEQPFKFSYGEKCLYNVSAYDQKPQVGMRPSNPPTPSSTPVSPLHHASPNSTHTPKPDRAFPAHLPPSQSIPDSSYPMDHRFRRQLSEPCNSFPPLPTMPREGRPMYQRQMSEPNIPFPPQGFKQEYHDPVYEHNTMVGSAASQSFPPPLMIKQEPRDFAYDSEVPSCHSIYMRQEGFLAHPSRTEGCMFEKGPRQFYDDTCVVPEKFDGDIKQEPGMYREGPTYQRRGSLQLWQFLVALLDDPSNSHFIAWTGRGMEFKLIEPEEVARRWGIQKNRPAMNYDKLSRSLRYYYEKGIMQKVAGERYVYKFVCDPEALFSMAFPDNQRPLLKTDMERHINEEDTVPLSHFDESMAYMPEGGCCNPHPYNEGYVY
# Procedure, shortened: as §1
sequence,measurement,setting,value
CGCTCC,binding signal,FLI1,"1.37 fold enrichment (6-mer frequency, TF over GST control)"
same,binding signal,ELK1,"1.28 fold enrichment (6-mer frequency, TF over GST control)"
same,binding signal,GABPA,"1.37 fold enrichment (6-mer frequency, TF over GST control)"
same,binding signal,ERG,"1.33 fold enrichment (6-mer frequency, TF over GST control)"
same,binding signal,ELF1,"1.31 fold enrichment (6-mer frequency, TF over GST control)"
same,binding signal,EHF,"1.24 fold enrichment (6-mer frequency, TF over GST control)"
same,binding signal,SPI1,"1.29 fold enrichment (6-mer frequency, TF over GST control)"
same,binding signal,SPIB,"1.36 fold enrichment (6-mer frequency, TF over GST control)"
same,binding signal,ELK3,"1.37 fold enrichment (6-mer frequency, TF over GST control)"
same,binding signal,FEV,"1.34 fold enrichment (6-mer frequency, TF over GST control)"
same,binding signal,ETV5,"1.31 fold enrichment (6-mer frequency, TF over GST control)"
same,binding signal,HSF1,"1.09 fold enrichment (6-mer frequency, TF over GST control)"
same,binding signal,SPIC,"1.33 fold enrichment (6-mer frequency, TF over GST control)"
same,binding signal,ELF4,"1.38 fold enrichment (6-mer frequency, TF over GST control)"
same,binding signal,ELK4,"1.41 fold enrichment (6-mer frequency, TF over GST control)"
same,binding signal,ETV2,"1.36 fold enrichment (6-mer frequency, TF over GST control)"
same,binding signal,ELF3,"1.3 fold enrichment (6-mer frequency, TF over GST control)"
same,binding signal,ETV1,"1.26 fold enrichment (6-mer frequency, TF over GST control)"
